Source: PubChem BioAssay
ALDH1A1 inh: qHTS Assay for Inhibitors of Aldehyde Dehydrogenase 1 (ALDH1A1); Aldehyde dehydrogenase 1A1 (Homo sapiens), P00352; Purified ALDH1A1, NADH fluorescence, propionaldehyde substrate; Potency, µM (top dose mostly 75.3 µM), for the others: at the top dose activity, negative = inhibition, most hits filed as inhibitors; hit rate 7.3% among 220,000; AID 1030, 2008;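 further: potency means the concentration at half of the fitted maximal effect; plate controls were no enzyme wells and a reference inhibitor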
Target sequence (P00352 whole entry, looked up): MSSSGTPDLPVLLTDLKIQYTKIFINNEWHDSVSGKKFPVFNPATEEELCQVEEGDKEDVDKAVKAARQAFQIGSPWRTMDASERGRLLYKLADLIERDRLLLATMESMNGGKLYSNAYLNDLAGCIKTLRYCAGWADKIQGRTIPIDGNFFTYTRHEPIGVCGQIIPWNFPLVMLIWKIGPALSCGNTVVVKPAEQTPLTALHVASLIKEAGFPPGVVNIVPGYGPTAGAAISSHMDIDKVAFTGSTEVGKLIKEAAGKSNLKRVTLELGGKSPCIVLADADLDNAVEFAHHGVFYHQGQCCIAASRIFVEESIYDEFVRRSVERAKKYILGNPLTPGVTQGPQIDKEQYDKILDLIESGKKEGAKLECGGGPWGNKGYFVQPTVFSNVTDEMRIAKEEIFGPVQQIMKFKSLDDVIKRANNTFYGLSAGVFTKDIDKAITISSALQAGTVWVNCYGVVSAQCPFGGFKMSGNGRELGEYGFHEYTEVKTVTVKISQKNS
PNC inhibitor: High Content Assay for Compounds that inhibit the Assembly of the Perinucleolar Compartment; PC3M PTB-GFP, PNC prevalence imaging, 16 h; stronger effect = lower value; activity change (PNC), negative = inhibition, % at 10 µM; hit rate 3.1% among 140,000;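 active means readout at or below -70, meaning at least 70% loss of cells showing the perinucleolar compartment, a nuclear body marking cancer cells; inconclusive means readout between -30 and a set limit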;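 further: plate controls were DMSO wells for no effect and camptothecin positive control wells for full effect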
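Read-out is percentage of cells bearing a perinucleolar compartment, from automated 20x imaging of fixed, Hoechst-stained PC3M PTB-GFP cells. Cells were seeded 4 h, then exposed 16 h to compound (23 nl of library stock) in duplicate plates.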
LMNA splice mod: qHTS Assay for Modulators of Lamin A Splicing | HeLa LMNA splicing GFP/RFP minigene ratio, 48 h | Potency, µM (highest dose often 46.1 µM), for inactives: at the highest dose ratio change, negative = inhibition, usual class: inhibitors | hit rate 0.01% among 200,000; active means well fitted inhibition curve with a large enough effect in the signal ratio, with a control signal flat, not every such curve was filed as active; inconclusive means small, poorly fitted or top-dose-only effect, or effect the other way, or a change in a side signal; the % refers to the signal ratio; further: potency means the concentration at half of the fitted maximal effect
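S3 HeLa stable clones carrying a lamin A-EGFP splicing minigene plus DsRed2 were seeded at 600 cells/well in Opti-MEM with 2% FBS, pin-dosed and incubated 48 h at 37°C. Acumen cytometry (488 nm) gave the GFP/RFP total-intensity ratio.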
HPGD inh: qHTS Assay for Inhibitors of HPGD (15-Hydroxyprostaglandin Dehydrogenase); purified HPGD, NADH fluorescence kinetic, PGE2 substrate; Potency, µM, for inactives: at the highest dose activity change, negative = inhibition, usual class: inhibitors; AID 894, 2007; hit rate 4.3% among 150,000; 15-hydroxyprostaglandin dehydrogenase [NAD(+)] (Homo sapiens), P15428; further: potency means the concentration at half of the fitted maximal effect
Target sequence (P15428 whole entry, looked up): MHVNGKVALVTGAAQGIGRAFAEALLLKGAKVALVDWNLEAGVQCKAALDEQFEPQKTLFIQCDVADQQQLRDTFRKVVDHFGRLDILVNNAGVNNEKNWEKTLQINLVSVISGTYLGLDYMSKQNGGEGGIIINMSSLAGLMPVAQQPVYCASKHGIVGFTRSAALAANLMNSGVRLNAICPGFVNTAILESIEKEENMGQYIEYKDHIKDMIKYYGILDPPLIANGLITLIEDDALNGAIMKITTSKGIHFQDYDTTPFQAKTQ
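20 nM HPGD preincubated 15 min at room temperature with compound in 50 mM Tris-HCl pH 8, 0.01% Tween 20. Started with 1 mM NAD+ and 30 uM prostaglandin E2; NADH fluorescence (360/450 nm) read 5 times over 30-s intervals, last minus first.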
12-hLO inh: qHTS Assay for Inhibitors of 12-hLO (12-human lipoxygenase); Potency, µM (highest dose often 57.1 µM), for inactives: at the highest dose activity change, negative = inhibition, actives largely listed as inhibitors; purified 12-hLO, xylenol orange hydroperoxide absorbance; Polyunsaturated fatty acid lipoxygenase ALOX12 (Homo sapiens), P18054; hit rate 0.12% among 150,000; active means well fitted inhibition curve with a large enough effect; inconclusive means small, poorly fitted or top-dose-only effect; further: potency means the concentration at half of the fitted maximal effect; nearly all actives have a fitted effect of over 55% in size
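150 nM 12hLO, 25 mM Hepes pH 7.0 + 0.01% Triton X-100; cpd preinc 15 min RT; 40 uM arachidonic acid, 30 min RT; Fe-XO 30 min; A573/A405 ratio as read-out.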
Numbers without * were called inactive; ? = inconclusive; / = not tested or not shown; ! = a repeat was not active; [ ] = remark or other dose. Sampled rows, rich in hits. Any-hit rate of the full collection: about 10%. Unless noted, the call rests on the fitted dose curve; in most records, active means well fitted inhibition curve with a large enough effect (not every such curve was filed as active); inconclusive means small, poorly fitted or top-dose-only effect, or another doubt; inactive means no such curve, though single readings can be large or run the other way. Unless noted, on the % scale 0 is the no-effect control and ±100 the full control effect.

SMILES	ALDH1A1 inh	PNC inhibitor	LMNA splice mod	HPGD inh	12-hLO inh
CCc1c(C)sc(NC(=O)CC#N)c1C#N	3.5µM*	9	-2%	?	-12%
CCCC/C=C/C(NC(=O)CCc1ccccc1)c1ccccc1 (centres undefined)	-9%	-119*	?	-12%	-1%
CCN1CCN(C(c2cccc(Cl)c2)c2c(O)cc(C)n(CCOC)c2=O)CC1 (centres undefined)	/	/	10%[46 µM]	/	/
CCCc1cc(C(=O)OC)c(NC(=O)c2cc(C)on2)s1	9%	-87*	5%	-24%	7%
Cc1cc(=O)oc2cc(OCC(=O)N3CCCc4ccccc43)ccc12	22µM*	-19	-15%	?	-1%
O=C(COC(=O)c1ccc([N+](=O)[O-])s1)Nc1ccccc1	?	?	11%	-3%	-4%
CN1CCN(C(=S)Nc2ccc(S(N)(=O)=O)cc2)CC1	-9%	/	2%[46 µM]	/	/
Cn1cc(/C=N/NC(=O)COc2ccccc2[N+](=O)[O-])c2ccccc21	-19%	?	-12%	-8%	0%
O=C(CN1C=NS(=O)(=O)c2ccccc21)Nc1ccccc1F	/	/	12%[46 µM]	/	/
CC(=O)Nc1sc2c(c1C#N)CCC2	-1%	/	13%[46 µM]	/	/
C=CCNC(=S)NC(=O)c1ccc(C)c(Br)c1	16%	/	/	/	/
CCOc1ccc(NC(=O)Cn2nnc(-c3ccccc3NC(=O)CC)n2)cc1	-4%	-84*	?	-13%	-1%
O=C1OCC2=C1C(c1ccccc1)CC(=O)N2c1ccccc1 (centres undefined)	4%	/	/	/	/
O=C(CC1CCS(=O)(=O)C1)NC1CCCCC1 (centres undefined)	2%	?	-2%	-5%	-4%
CSc1ccc(S(=O)(=O)NCc2ccccc2Cl)cc1	?	6	-4%	22µM*	-5%
CCc1ccc(Nc2nc(-c3cc4cccc(OC)c4oc3=O)c(CC)s2)cc1	/	/	-1%[46 µM]	/	/
COC/C=C/C1=CC2=CC(=O)C(C)(OC(=O)CCc3ccccc3)C(=O)C2=CO1 (centres undefined)	7%	/	/	-5%	7%
O=C(Nc1ccc(OC(F)F)c(Cl)c1)C(c1ccccc1)c1ccccc1	14µM*	?	?	-4%	2%
Cc1ccccc1NC(=S)NCCc1ccccn1	14%	?	5%[0.0737 µM]	-3%	1%
CC(C)CCC[C@@H](C)[C@H]1CC[C@H]2[C@@H]3CC=C4C[C@@H](O)CC[C@]4(C)[C@H]3CC[C@]12C	3%	/	?	-3%	-1%[0.00818 µM]
CCOC(=O)c1sc2nc3c(SCCC#N)cc(C(=O)c4cc(F)ccc4O)cn3c(=O)c2c1C	-12%	-14	3%	-11%	3%
CC(C)CNC(C(=O)Nc1ccc([N+](=O)[O-])cc1Br)c1ccccc1 (centres undefined)	3.5µM*	-18	?	-23%	0%
Cc1ccsc1C(=O)OCC(=O)NCc1ccc2c(c1)OCO2	-3%	4	-4%	13µM*	-3%
CC(C)(C)C(=O)[C@@H]1[C@@H]2C(=O)N(C3CCCCC3)C(=O)[C@@H]2[C@H]2c3ccccc3C=CN12	20µM*	?	-2%	?	14%
CN(C(=O)CSc1ccccc1C(=O)O)C1CCCCC1	3.2µM*	32	16%	-6%	9%
SMILES	ALDH1A1 inh	PNC inhibitor	LMNA splice mod	HPGD inh	12-hLO inh
NS(=O)(=O)c1ccc(NC(=S)NCC2CCCO2)cc1 (centres undefined)	28µM*	53	10%	?	-2%
Cc1ccc(C(=O)O)cc1S(=O)(=O)N1CCCC1	0%	-27	-4%	-1%	-2%
CCC(C)Nc1nc(Cl)nc(N(C#N)CN2C(=O)c3ccccc3S2(=O)=O)n1 (centres undefined)	13µM*	/	-11%[46 µM]	/	/
NC(=O)/N=C(\N)NC(=O)c1ccccc1	-5%[13.5 µM]	/	/	-7%	-4%[11.4 µM]
COc1cccc(/C=C/C(=O)c2ccc(C)c([N+](=O)[O-])c2)c1	7.1µM*	33	?	-22%	4%
Cc1cc(NS(=O)(=O)c2ccccc2)c(C)c(Cl)c1O	-8%	?	?	-17%	-9%
CC(=O)N1CCN=C1SCc1ccccc1	?	1	-14%	-12%	2%
Cc1cccc(OCC(=O)NNC(=O)c2cc3ccccc3oc2=O)c1	?	5	-9%	-29%	0%
O=C1/C(=C/c2ccccc2)Nc2ccccc21	-8%	25	-2%[0.0737 µM]	18µM*	8%
CCc1cc(=O)oc2cc3occ(-c4ccc(OC)c(F)c4)c3cc12	-9%	-93*	?	?	-2%
NC(=O)CN(N=Nc1cccc([N+](=O)[O-])c1)c1cccc([N+](=O)[O-])c1	1.8µM*	/	-22%[46 µM]	/	/
O=C(NCc1ccco1)c1ccc(S(=O)(=O)N2CCCc3ccccc32)cc1	14µM*	-20	?	-26%	-19%
Cc1cccc([C@H]2[C@@H]3C=CCC[C@@H]3C(=O)N2Cc2ccccc2)c1	28µM*	/	/	-17%	-5%[0.00818 µM]
O=C(O)c1cc(=O)c2ccc(Cl)cc2[nH]1	-2%	/	?	28µM*!	-7%
CCN(/C=N/c1sc2c(c1C#N)CCCCC2)CC	?	6	9%	-22%	1%
COC(=O)C(C)N(C(=O)c1cccc(Cl)c1)c1c(C)cccc1C (centres undefined)	?	-92*	-15%	-8%	4%
CCOC(=O)C1=C(c2ccccc2)OC(N)=C(C#N)C1c1ccc(Cl)s1 (centres undefined)	1.8µM*	-21	-15%	-12%	-28%
COc1ccc(CNc2ncncc2-c2ccccc2C(F)(F)F)c(OC)c1	-5%	/	?	/	/
Cc1ccc([N+](=O)[O-])cc1S(=O)(=O)N1CCn2cccc2C1c1ccccc1F (centres undefined)	/	/	-10%[46 µM]	/	/
O=S(=O)(N/N=C1/CCCc2ccccc21)c1ccc(Br)cc1	14µM*	52	-9%	-10%	-2%
O=C(CSc1ncn[nH]1)c1cccc([N+](=O)[O-])c1	?	10	8%	?	0%
COc1cccc(-c2nn3c(-c4ccco4)nnc3s2)c1	3.5µM*	-14	-4%	?	-20%
CCCCCOc1ccc(/C=c2\sc3nc(=O)c(-c4ccccc4)nn3c2=O)cc1OC	11µM*	20	-8%	-16%	-1%
COc1ccc(CCN2C(=O)CC(C(C)c3ccccc3)C2=O)cc1OC (centres undefined)	1%	/	/	/	/
Oc1cccc(/C=N/N(Cc2ccccc2)c2ccccc2)c1	-13%	/	?	/	/
COC(=O)C1CCN(C(=O)C(C)Oc2ccc(Cl)cc2Cl)CC1 (centres undefined)	?	-87*	-1%	-27%	-13%
COC(=O)c1ccc(-c2ccc(/C=N/N3C(=O)C4C5C=CC(C6CC56)C4C3=O)o2)cc1 (centres undefined)	385%	-1	?	14µM*	1%
S=C(Nc1cccc(Cl)c1)Nc1cccc2cnccc12	3.2µM*	13	?	?	-7%
